The values below come from PubChem BioAssay (EPA / NIEHS).

Structures are written as SMILES. The source made the active and inactive calls. How the source made its calls: active means hit-call score of the fitted dose curve at least 0.9, where 1 is the maximum; inactive means score below 0.9.

The nature of this test: CEETOX_H295R_OHPREG: CeeTox H295R High-throughput Steroidogenesis Assay for OH-Pregnenolone (OHPREG) (AID 2283434). Particulars: actives raise or lower the signal. The procedure:
CEETOX_H295R is a cell-based, multiplexed-readout assay that uses H295R, a human adrenal gland cell line, with measurements taken at 48 hours after chemical dosing in a 96-well plate.CEETOX_H295R_OHPREG is one of 23 assay component(s) measured or calculated from the CEETOX_H295R assay. It is designed to make measurements of hormone induction, a form of inducible reporter, as detected with […] by HPLC-MS-MS technology.Data from the assay component CEETOX_H295R_OHPREG was analyzed into 1 assay endpoint. This assay endpoint, CEETOX_H295R_OHPREG, was analyzed with bidirectional fitting relative to DMSO as the negative control and baseline of activity. Using a type of inducible reporter, gain or loss-of-signal activity using HPLC-MS-MS was used to understand synthesis of 17alpha-hydroxypregnenolone in H295R cell line at 48hr of chemical exposure. To generalize the intended target to other relatable targets, this assay endpoint is annotated to the steroid hormone intended target family, where the subfamily is progestagens.
Cell culture and media preparation procedures were conducted in accordance with OECD Test No. 456 guidelines, with minor modifications. H295R cells (ATCC CRL-2128) were expanded for 5 passages and frozen in batches in liquid nitrogen. Prior to the steroidogenesis assay, H295R cells were thawed and passed at least 4 times. The maximum passage was 10. Cells were maintained in a 1:1 mixture of DMEM/F12 supplemented with 5ml/L ITS+ Premix (BD Bioscience) and 12.5 ml/L Nu-Serum (BD Bioscience). After seeding cells into 96-well plates at 50-60% confluency, cells were allowed to adhere overnight. Prior to chemical testing, culture medium was replaced with 175 uL medium containing 10 uM forskolin to stimulate steroidogenesis for 48 hours. Following prestimulation, forskolin medium was replaced with medium containing test chemical solubilized in DMSO (ensuring a final concentration of 0.1% DMSO). Test chemicals were incubated for 48 hours, then the medium was removed and split into 2 vials containing approximately 75uL each, and stored at -80 C prior to hormone analysis. For steroid quantification, media samples were shipped to OpAns, LLC (Durham, NC) on dry ice, and samples were thawed to room temperature prior to liquid-liquid extraction. Steroid hormones were extracted from media samples using methyl tertbutyl ether (MTBE). An extra derivatization with dansyl chloride was included for estrogen (estrone and estradiol) detection only. Steroid hormones were separated by HPLC, eluted using a reverse phase C18 gradient with electrospray positive ionization, followed by quantification by tandem mass spectrometry (MS/MS). Data were acquired on a MassHunter Workstation Acquisition version B03.01 (Agilent Technologies, Inc.) and processed using MassHunter Quantitative Analysis for QQQ. Accuracy was determined for each hormone analyte from 3 standards to determine upper and lower limits of quantification (ULOQ and LLOQ, respectively) using a 7-point standard curve. Precision and accuracy of the extraction and quantification methods were calculated as the percent relative standard deviation (%RSD) of the spiked standards and percent spiked standard recovered, respectively. The goal was to achieve 100% accuracy (i.e., recover all spiked-in standard at quantification with minimal loss during run time) and good precision (i.e., have %RSD <15% to ensure reproducibility). Test medium was removed following chemical exposure, and cell viability was evaluated in the same wells by MTT. MTT procedures were as follows: after removal of test medium, 500 uL of 0.5 mg/ml of 3-[4,5-dimethylthiazol-2-y]2,5-diphenyltetrazoliumbromide solution was added to the cells. Following a 4-hour incubation at 37 C and 5% CO2 to allow formazan-crystal formation, the MTT solution was removed and blue formazan salt crystals were solubilized using 500uL anhydrous isopropanol with shaking for 20 minutes. […]
Take `CCCCCc1ccc(O)cc1`: the result was inactive. For the compound `COc1cc([N+](=O)[O-])ccc1N`, the compound was called inactive. The same measure, in the same setting: the same measure for `CC(C)CCOCCC(C)C`: “inactive”; for `Cc1cccc2c1ccc1ccccc12`: “inactive”.

One may read the AC50 as the concentration giving half of the maximal activity seen. With `C[C@]12CC[C@@H]3c4ccc(O)cc4CC[C@H]3[C@@H]1C[C@@H](O)[C@@H]2O`, the half-maximal activity concentration (AC50) was 31.8 µM (active).

With `Clc1ccc(Nc2nnc(Cc3ccncc3)c3ccccc23)cc1`, the compound was classed as inactive.

On to `COc1cccc(O)c1`, for which the result was inactive. On the same count and under the same terms, as for `O=C(NCc1ncc(C(F)(F)F)cc1Cl)c1c(Cl)cccc1Cl`, the entry is “inactive”. On the same count and under the same terms, the same measure for `CCCCCC(C)OC(=O)COc1ccc(Cl)c2cccnc12` (stereo not drawn): “inactive”. With `c1cc[nH]c1`, the compound was classed as inactive. Turning to `CC(C)(c1ccc(Oc2ccc(N)cc2)cc1)c1ccc(Oc2ccc(N)cc2)cc1`, the AC50 is 0.0361 µM (active). With `CC(C)(C)c1ccc(O)c(O)c1`, the result was inactive. On the same count and under the same terms, the same measure for `Oc1cc2ccccc2cc1O`: “inactive”.
